Screens deposited in PubChem BioAssay by National Center for Advancing Translational Sciences (NCATS).
The list is not random: actives were taken first. Their share in the collection is about 6%.
D1 agonist = Allosteric Agonists of the Human D1 Dopamine Receptor: qHTS | HEK293 T-REx D1 cells, calcium flux, agonist mode | D(1A) dopamine receptor (Homo sapiens), P21728 | AID 504660, 2011 | activation, % at 2 µM | 360,000 tested, 1% active; in the data active means activation above about 30%; further: 0% is about no effect
Target sequence (P21728 whole entry, looked up): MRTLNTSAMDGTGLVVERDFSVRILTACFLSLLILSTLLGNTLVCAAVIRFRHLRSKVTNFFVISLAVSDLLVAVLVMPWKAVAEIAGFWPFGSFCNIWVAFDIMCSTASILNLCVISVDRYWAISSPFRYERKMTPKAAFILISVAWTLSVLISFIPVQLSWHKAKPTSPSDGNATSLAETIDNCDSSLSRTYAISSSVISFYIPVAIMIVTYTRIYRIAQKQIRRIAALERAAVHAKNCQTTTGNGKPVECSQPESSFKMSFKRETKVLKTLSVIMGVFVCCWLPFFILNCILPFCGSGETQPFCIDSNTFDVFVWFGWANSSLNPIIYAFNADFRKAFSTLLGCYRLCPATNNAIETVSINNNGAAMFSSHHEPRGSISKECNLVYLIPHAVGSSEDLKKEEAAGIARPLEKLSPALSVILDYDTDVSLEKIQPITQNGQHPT
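Agonism was scored from calcium flux recorded over 180 s (1 read/s) after pintool compound addition, following a 10-cycle baseline. Cells were inducible force-coupled HEK293 TREx D1, plated overnight at 30 C and loaded with no-wash calcium dye.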
D1 PAM = Potentiators of Human D1 Dopamine Receptor: qHTS; D(1A) dopamine receptor (Homo sapiens), P21728; HEK293 TREx D1 cells, calcium flux, dopamine EC20 potentiation; potentiation, % at 10 µM; 360,000 tested, 0.036% active; AID 504651, 2011; in the data active means potentiation above about 30%; further: 0% is about no effect
DRD3 antagonist = qHTS of D3 Dopamine Receptor Antagonist: qHTS; D3R cells, DiscoveRx beta-arrestin luminescence, antagonist mode; hits give low values; max response, negative = inhibition, %; 360,000 tested, 2.5% active; in the data active means max response below about -50%; inconclusive means no clear call, values can overlap the other calls; further: on the % scale 0 is the no-effect control and ±100 the full control effect
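Cells plated overnight at 1500 cells/well, then exposed to library compounds with dopamine controls for 90 minutes at 37 degrees C. DiscoveRx reagent added for 30–60 minutes at room temperature; luminescence read, quantitative HTS format.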
DRD3 agonist = qHTS of D3 Dopamine Receptor Agonist: qHTS | D(3) dopamine receptor (Homo sapiens), P35462 | D3R DiscoveRx beta-arrestin cells, luminescence, 90 min | max activation, % | 410,000 tested, 0.58% active; in the data active means max activation above about 30%; further: 0% is about no effect
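Agonist mode: compounds and dopamine controls were applied to plated cells for 90 min at 37 degrees C after an overnight attachment at 1500 cells/well. Luminescent read-out followed 30 - 60 minutes at room temperature with DiscoveRx detection reagent.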
D1 antag = Antagonist of Human D 1 Dopamine Receptor: qHTS; D(1A) dopamine receptor (Homo sapiens), P21728; HEK293 TREx D1 cells, calcium flux, dopamine EC80; hits give low values; activity change, negative = inhibition, % at 10 µM; 360,000 tested, 3.2% active; in the data active means activity change below about -30%; further: on the % scale 0 is the no-effect control and ±100 the full control effect
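Allosteric or orthosteric antagonism assessed as attenuation of the calcium response to EC80 dopamine, added 180 s after compound, in induced HEK293 Trex D1 cells loaded with no-wash calcium dye.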
Numbers without * were called inactive; ? = inconclusive; · = not tested or not shown; ! = not active in a repeat.

SMILES	D1 agonist	D1 PAM	DRD3 antagonist	DRD3 agonist	D1 antag
COc1ccc2[nH]c(C)c(CCNCc3cccnc3)c2c1	34*	3	-19	-5	3
FCCN(CCF)c1cccc(Cl)c1	0	4	2	1	-34*
COc1cc(CN2CCCC(C(=O)c3sccc3C)C2)cc(Cl)c1O (stereo unspecified)	1	-10	-51*	-19	3
C/C(=C\c1csc(C)n1)[C@@H]1C[C@@H]2O[C@]2(C)CCC[C@H](C)[C@H](O)[C@@H](C)C(=O)C(C)(C)[C@@H](O)CC(=O)O1	·	·	·	-9	·
O=c1c2ccccc2nc(/C=C/c2ccccc2O)n1-c1ccc(Br)cc1	5	-2	·	3	-7
C=C1C(=O)O[C@@H]2C[C@@H](C)[C@@H]3C4OC4C(=O)[C@@]3(C)[C@@H](O)[C@H]12 (stereo partly specified)	1	0	-91*	-22	-3
COC1CC(=C(c2cccs2)c2cccs2)C[N+](C)(C)C1 (stereo unspecified)	·	·	·	5	·
COc1ccc(CCNCc2cc(OC)cc(OC)c2)cc1	·	·	3	0	·
CN(C)CCCCCCN(C)C (tested in a mixture with another compound)	·	·	·	8	·
Cc1ccc(Cn2cccc(C(=O)Nc3cc(C)on3)c2=O)cc1	7	-3	·	-12	·
CN(c1ccc(OCC(=O)N2CCN(C/C=C/c3ccccc3)CC2)cc1)S(=O)(=O)c1cccs1	10	-1	25	-7	-43*
C=Cc1ccc(Cn2c(C)c(CNCCc3cc(OC)ccc3OC)c(C(=O)O)c2C)cc1	-2	0	·	5	15
C/C1=C\[C@@H](C)C/C=C/[C@H]2[C@@H]3O[C@]3(C)[C@@H](C)[C@H]3[C@H](Cc4c[nH]c5ccccc45)NC(=O)[C@]32C(=O)/C=C/C(=O)[C@@H]1O	-3	4	-51*	-46	10
COC(=O)C1=C(c2ccc(C(C)=O)cc2)C[C@@H]2CC[C@H]1N2C(=O)NCc1ccc(C(F)(F)F)cc1	48*	-2	3	-1	-41*
Cc1ccccc1-n1c(C)nc2ccccc2c1=O	1	-5	11	68*!	-1
Clc1ccccc1CN1CCN(c2ccccc2)CC1	-1	3	-26	-17	-10
CNC(=O)OCC[N+](C)(C)C	·	·	·	-7	·
O=C(C1CCC(=O)N1C1CCCC1)N1CCC2(CC1)OCCO2 (stereo unspecified)	4	-2	-12	3	-19
CC1=C(N2CC2)C(=O)C(CO)=C(N2CC2)C1=O	·	·	-96*	-36	·
CCCC(C)(COC(N)=O)COC(=O)NC1CC1 (stereo unspecified)	·	·	·	11	·
CC(=O)c1cn(Cc2ccccc2F)c2ccccc12	17	-5	4	7	-55*
CN1CCN(c2ncnc(Cl)c2N)CC1	5	7	-1	-8	11
Cc1cccc(-n2c(O)c(/C=N/Nc3nc4c(c(=O)n(C)c(=O)n4C)n3C)c(=O)[nH]c2=S)c1	5	-4	-23	-2	-5
[2H]C([2H])([2H])[C@H](N)Cc1ccccc1	·	·	·	7	·
Cc1ccc(C2CC3CCC(C2)N3Cc2ccccc2F)cc1 (stereo unspecified)	2	-5	-82*	-9	-11
SMILES	D1 agonist	D1 PAM	DRD3 antagonist	DRD3 agonist	D1 antag
O=[N+]([O-])c1cccc(CN2CCN(Cc3ccc(Cl)cc3)CC2)c1	-4	-4	-79*	-12	-4
Cc1cc(O)c(CN2CC=C(c3ccccc3)CC2)cc1C(C)C	1	-7	-73*	-20	12
Cc1ccc(C(=O)N[C@@H](C)CN2C3=NC[C@@H](Cc4ccccc4)N3C[C@H]2Cc2ccc(O)cc2)cc1Br	-1	-6	-70*	-53	-44*
CC(C)CNc1c2c(nc3ccccc13)CCC2	9	-4	-20	-9	-12
COc1cc2[nH]c(C(=O)N3CCC4(CC3)OCCO4)cc2c(OC)c1OC	1	0	-84*	-7	-9
COc1cc(CN2CC=C(c3ccc(F)cc3)CC2)cc(OC)c1	2	-4	-88*	-24	3
CNC1(c2ccccc2Cl)CCCCC1=O (stereo unspecified)	·	·	4	8	·
CC(C)c1ccc(NC(=O)CN2C(=O)CN=C(c3ccccc3)c3ccccc32)cc1	1	1	·	6	1
c1ccc2c(CN3CCCCCCC3)c[nH]c2c1	3	-6	-2	-5	-16
Nc1c(C(=O)Nc2ccc(OC(F)(F)F)cc2)sc2nc3c(cc12)N1CCC3CC1	0	-5	·	-3	-10
COc1ccccc1N1CCN(Cc2ccc(Br)cc2)CC1	2	9	-110*	-5	-29
Oc1ccc2[nH]cc(CCCCN3CC=C(c4ccccc4)CC3)c2c1	·	·	·	55*	·
CC(C)NCC(O)c1ccc(N)c(C#N)c1 (stereo unspecified)	·	·	·	10	·
COC1=CC=C2[C@H]3Cc4ccc(OC)c5c4[C@@]2(CCN3C)[C@H]1O5	1	-4	-66*	-15	5
CC1CCC/C=C/C2CC(O)CC2C(O)/C=C/C(=O)O1 (stereo unspecified)	4	4	-8	1	-7
C[C@H]1CCC/C=C/C2C[C@H](O)CC2[C@H](O)/C=C/C(=O)O1 (stereo partly specified)	2	-3	5	24	-41*
COC(=O)C1=C(c2cccc(C#N)c2)C[C@@H]2CC[C@H]1N2C(=O)N1CCC(O)CC1	1	-3	15	11	·
CCOC(=O)c1cccc(C2=C(CNC(=O)c3ocnc3C)[C@H]3CC[C@@H](C2)N3Cc2ccccc2)c1	·	·	-2	-12	·
CC(C)C[C@H]1C(=O)N2CCC[C@H]2[C@]2(O)O[C@](NC(=O)[C@@H]3C[C@@H]4c5cccc6[nH]cc(c56)C[C@H]4N(C)C3)(C(C)C)C(=O)N12	·	·	·	17	·
CC(C)C[C@H]1C(=O)N2CCC[C@H]2[C@]2(O)O[C@](NC(=O)[C@@H]3C=C4c5cccc6[nH]cc(c56)C[C@H]4N(C)C3)(C(C)C)C(=O)N12	9	0	-76*	-9	-27
C[C@]12CCC3[C@@H](CC[C@H]4C[C@@H](O)CC[C@]34C)C1CCC2=O (stereo partly specified)	2	-1	9	12	-35*
COc1cccc(C(=O)C2CCCN(Cc3ccc(F)cc3)C2)c1 (stereo unspecified)	2	0	-56*	-24	-5
Cc1ccc(S(=O)(=O)N(c2cc(Cl)c(O)c(Cl)c2)P(=O)(OC(C)C)OC(C)C)cc1	0	-13	-1	5	-33*
